PubChem BioAssay (EPA / NIEHS)
Inconclusive results are not listed. Activity calls are given as the source filed them. The calls were made as follows, unless noted: active = hit-call score of the fitted dose curve at least 0.9, where 1 is the maximum; inactive = score below 0.9.

Experiments:
[1] = molecular target: Retinoic acid receptor RXR-alpha (Homo sapiens) (UniProt P19793); experiment: TOX21_TR_RXR_BLA_Antagonist_Followup_ratio: Tox21 Thyroid Hormone Receptor beta Retinoid X Receptor alpha (RXRa) Antagonism Beta-lactamase (BLA) Follow-Up Assay, Ratio (AID 2283972; active = hit-call score of the fitted dose curve at least 0.9, where 1 is the maximum)
Chain of Retinoic acid receptor RXR-alpha (Homo sapiens) (P19793 whole entry, looked up): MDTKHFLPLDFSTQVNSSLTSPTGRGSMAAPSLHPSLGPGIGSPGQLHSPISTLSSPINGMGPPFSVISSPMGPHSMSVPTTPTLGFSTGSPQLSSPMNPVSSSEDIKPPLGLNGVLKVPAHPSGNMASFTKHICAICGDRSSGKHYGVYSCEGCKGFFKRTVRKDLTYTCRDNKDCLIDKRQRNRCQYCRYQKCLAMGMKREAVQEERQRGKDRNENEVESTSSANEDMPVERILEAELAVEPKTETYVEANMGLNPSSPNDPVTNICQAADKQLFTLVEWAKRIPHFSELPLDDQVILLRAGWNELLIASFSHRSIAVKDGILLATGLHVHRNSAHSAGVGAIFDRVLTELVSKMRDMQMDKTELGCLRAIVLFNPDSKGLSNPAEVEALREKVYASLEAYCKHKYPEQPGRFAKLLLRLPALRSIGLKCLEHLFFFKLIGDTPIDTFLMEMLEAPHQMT
How it was run: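 RXRa-UAS-bla HEK293T cells in phenol red-free DMEM with 2% charcoal-stripped FBS; compounds at 11 concentrations in triplicate, 16 h at 37C. LiveBLAzer FRET-B/CCF4-AM substrate 2 h at room temperature; read as 460:530 nm ratio versus DMSO.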

[2] = TOX21_TR_RXR_BLA_Antagonist_Followup_viability: Viability Assessment in the Tox21 Thyroid Hormone Receptor beta Retinoid X Receptor alpha (RXRa) Antagonism Beta-lactamase (BLA) Follow-Up Assay (AID 2283979; active = hit-call score of the fitted dose curve at least 0.9, where 1 is the maximum)
Description: GeneBLAzer RXRa-UAS-bla HEK293T assay (RXRa-bla) (ThermoFisherScientific Catalog No. K1697) was run in qHTS 1536 well format as a secondary assay for specificity of response in the TOX21_TR_GH3_LUC_Agonist assay.TOX21_TR_RXR_BLA_Antagonist_Followup_viability is a component of the TOX21_TR_RXR_BLA_Antagonist_Followup assay. This component measures cell viability using the CellTiter-Glo Luciferase-coupled ATP quantitation.The assay component endpoint TOX21_TR_RXR_BLA_Antagonist_Followup_viability was analyzed with bidirectional fitting relation to DMSO as the negative control and baseline of activity. Using a type of viability reporter, loss-of-signal activity can be used to understand changes in viability. […]
Cell Media Required: Growth (90% DMEM/F-12, 10% Fetal Bovine Calf Serum, 100U/ml Penicillin, 100 ug/ml Streptomycin), Assay (10ng/mL sodium selenite, 10 ug/mL humanapo-transferrin, 10 uM ethanolamine, 10 ug/mL insulin, 500 ug/mL bovine serum albumin (BSA))Assay Protocol: RXRa-bla cells were seeded at 2,500/well in 6 uL of the assay medium containing phenol red-free DMEM with 2% charcoal-stripped FBS in 1,536-well black-wall/clear-bottom plates (Greiner Bio-One North America) usinga Multidrop Combi dispenser. […] After 2-h incubation at room temperature, the fluorescence intensity was measured using an Envision plate reader (Perkin Elmer). Data were expressed as the ratio of 460:530 nm.

[3] = CCTE_Harrill_HTTr_Viability_DMEM_6hr: (Pilot) CCTE's 6-hour Cell Viability Assessment for the High-Throughput Transcriptomics (HTTr) Platform, in MCF-7 cells cultured in DMEM + 10% fetal bovine serum, Harrill Lab (AID 2283973)
How it was run: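 Propidium iodide uptake imaged by high-content analysis after six hours of chemical treatment in an eight-concentration series. Cells: MCF-7 grown in DMEM with 10% fetal bovine serum; DMSO as baseline.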

[4] = CCTE_Harrill_HTTr_Viability_DMEM_12hr: (Pilot) CCTE's 12-hour Cell Viability Assessment for the High-Throughput Transcriptomics (HTTr) Platform, in MCF-7 cells cultured in DMEM + 10% fetal bovine serum, Harrill Lab (AID 2283974)
How it was run: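 Propidium iodide dye exclusion imaged by high-content microscopy after 12 h chemical exposure (eight concentrations) of MCF-7 cells grown in DMEM plus 10% FBS; values fitted in both directions relative to DMSO.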

[5] = CCTE_Harrill_HTTr_Viability_DMEM_24hr: (Pilot) CCTE's 24-hour Cell Viability Assessment for the High-Throughput Transcriptomics (HTTr) Platform, in MCF-7 cells cultured in DMEM + 10% fetal bovine serum, Harrill Lab (AID 2283975)
Description: This is a cell-based assay that evaluates cell viability using high content imaging to evaluate membrane integrity using propidium iodide dye exclusion in a 384 well format.One of seven assay components measured from the CCTE_Harrill_HTTr_Viability assay. This was part of a pilot experiment. This is a cell-based assay that evaluates cell viability in MCF-7 cells cultured in DMEM + 10% fetal bovine serum. High content imaging is used to evaluate membrane integrity using propidium iodide dye exclusion. Measurements are taken at 24 hours after chemical dosing in 384-well format.The assay component endpoint CCTE_Harrill_HTTr_Viability_DMEM_24hr was analyzed with bidirectional fitting relation to DMSO as the negative control and baseline of activity. Using a type of viability reporter to understand changes in cytotoxicity, gain-of-signal activity can be used to evaluate membrane integrity using propidium iodide dye exclusion. To generalize the intended target to other relatable targets, this assay endpoint is annotated to cell cycle, where the subfamily is cytotoxicity.
Chemicals were tested in MCF7 cells in an eight point dilution series with a twenty-four hour exposure duration.

[6] = CCTE_Harrill_HTTr_Viability_PRF_DMEM_6hr: (Pilot) CCTE's 6-hour Cell Viability Assessment for the High-Throughput Transcriptomics (HTTr) Platform, in MCF-7 cells cultured phenol red-free DMEM + 10% charcoal-stripped fetal bovine serum, Harrill Lab (AID 2283976)
How it was run: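 Membrane integrity by high-content imaging of propidium iodide uptake, six hours after dosing with eight concentrations. Cells: MCF-7 grown in phenol red-free DMEM plus 10% charcoal-stripped serum; DMSO serves as baseline for bidirectional fits.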

[7] = CCTE_Harrill_HTTr_Viability_PRF_DMEM_12hr: (Pilot) CCTE's 12-hour Cell Viability Assessment for the High-Throughput Transcriptomics (HTTr) Platform, in MCF-7 cells cultured in phenol red-free DMEM + 10% charcoal-stripped fetal bovine serum, Harrill Lab (AID 2283977)
How it was run: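 Membrane integrity was scored via propidium iodide dye exclusion imaging, fitted in both directions relative to DMSO. Compounds ran as eight-point dilutions for 12 hours on MCF-7 grown in phenol red-free DMEM plus 10% charcoal-stripped serum.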

[8] = CCTE_Harrill_HTTr_Viability_PRF_DMEM_24hr: (Pilot) CCTE's 24-hour Cell Viability Assessment for the High-Throughput Transcriptomics (HTTr) Platform, in MCF-7 cells cultured in phenol red-free DMEM + 10% charcoal-stripped fetal bovine serum, Harrill Lab (AID 2283980)
How it was run: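 Propidium iodide exclusion imaged at 24 h after dosing scores viability; cells were MCF-7 grown in phenol red-free DMEM plus 10% charcoal-stripped serum, tested in eight concentrations, fitted in both directions against DMSO.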

[9] = CCTE_Harrill_HTTr_Apoptosis_DMEM_6hr: (Pilot) CCTE's 6-hour Apoptosis Assessment for the High-Throughput Transcriptomics (HTTr) Platform, in MCF-7 cells cultured in DMEM + 10% fetal bovine serum, Harrill Lab (AID 2283981)
How it was run: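 MCF-7 cells grown in DMEM + 10% FBS were exposed for 6 hours to an eight-point dilution series. CellEvent Caspase 3/7 Green signal was imaged; activity fitted bidirectionally against DMSO.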

[10] = CCTE_Harrill_HTTr_Apoptosis_DMEM_12hr: (Pilot) CCTE's 12-hour Apoptosis Assessment for the High-Throughput Transcriptomics (HTTr) Platform, in MCF-7 cells cultured in DMEM + 10% fetal bovine serum, Harrill Lab (AID 2283982)
How it was run: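 Caspase-3/7 activity was measured by high-content imaging (CellEvent Caspase 3/7 Green) after a 12-hour exposure of MCF-7 cells grown in DMEM with 10% FBS. Eight-point concentration series, fitted bidirectionally against vehicle.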

In the case of COc1cc(C(=O)NC2CCN(C)CC2)ccc1Nc1ncc2c(n1)N(C1CCCC1)CC(F)(F)C(=O)N2C, the outcome [1] is reported as “inactive” and the AC50 [2] is reported as 26 µM (active).

For CC1(C)NC(=O)N(c2ccc([N+](=O)[O-])c(C(F)(F)F)c2)C1=O, the outcome [3] was “inactive”, the outcome [4] was “inactive” and the outcome [5] was “inactive”. The outcome [6] was “inactive”, the outcome [7] was “inactive” and the outcome [8] was “inactive”. The outcome [9] was “inactive” and the outcome [10] was “inactive”.
